Test results taken from PubChem BioAssay AID1345082 (National Center for Advancing Translational Sciences (NCATS), 2018).
Out of some 94,000 compounds screened, about 4,000 (4.3%) were called active. Roughly 29% stayed inconclusive and do not appear here. The sample as a whole holds a higher share of actives than the screen did. Values without a mark were called inactive. Calls come from the whole dose curve; as a rule, active = well fitted inhibition curve with a large enough effect; inconclusive = small, poorly fitted or top-dose-only effect; inactive = no such curve, though single readings can be large or run the other way.

test: Cytotoxic Profiling in NIH 3T3 Cell Line of Diverse Libraries Using Quantitative High-Throughput Screening; details: NIH 3T3 viability, CellTiter-Glo ATP luminescence, 48-72 h; series mostly up to 96.7 µM; activity change, negative = cytotoxicity: at the top concentration; note: nearly all actives have a fitted effect of over 55% in size
Description: Cell-based phenotypic screening is a commonly used approach to discover biological pathways, novel drug targets, chemical probes and high-quality hit-to-lead molecules. Many hits identified from high-throughput screening campaign are ruled out through a series of follow-up potency, selectivity/specificity, and cytotoxicity assays. Prioritization of molecules with little or no cytotoxicity for a more in-depth downstream evaluation influence the future direction of projects, so cytotoxicity profiling of the screening libraries at early stage is essential for increasing the likelihood of candidate success. In this study, we analyzed results from a cell-based cytotoxicity screening campaign, comprising nearly 10,000 compounds in NCATS annotated libraries, and over 100,000 compounds in a diversity library, evaluated in four normal cell lines (HEK 293, NIH 3T3, CRL-7250 and HaCat) and a cancer cell line (KB 3-1, a HeLa subline) with overall screening outcomes, hit rates, pan-activity and selectivity. For the annotated library, we also examined the primary targets and mechanistic pathways regularly associated with cell death. To our knowledge, this is the first study to use high-throughput screening to profile large libraries for cytotoxicity assessment in both normal and cancer cell lines. In summary, the results generated here constitutes a valuable resource for the scientific community and provides insight on identifying cytotoxic compounds with particular mechanisms of action, and prioritizing compounds with suitable cytotoxicity profile for further evaluation.
NIH 3T3 cells were seeded into white 1536-well plates using a Multidrop Combi peristaltic dispenser (ThermoFisher, Waltham, MA) at a density of 400 cells/well in 5 uL of medium respectively. A pintool (Kalypsys) was used to transfer 23 nL of compound solution to the 1536-well assay plates. After 48 or 72 hr incubation at 37 degree Celsius, 5% CO2 and 95% humidity, 2.5 uL of CellTiter-Glo (Promega) was dispensed into each well using a dispenser (Aspect Automation, St. Paul, MN) with solenoid valves (Lee Valves, Westbrook CT). Plates were left at room temperature for 10 min before imaging the ATP-coupled luminescence using a ViewLux microplate imager (PerkinElmer, Waltham, MA).
% is set by controls: 0 for no effect and ±100 for the full control effect; potency is the fitted concentration of half-maximal effect.

SMILES | activity change, negative = cytotoxicity | outcome | Potency
CCOC(=O)C1CCCN(C(=O)c2ccc3oc(-c4ccccn4)nc3c2)C1 (stereo unspecified) | -25.6% | – | –
Cn1cc(CN2CCOC[C@H](Oc3ccc(S(C)(=O)=O)cc3)C2)c2ccccc21 | – | – | 28.2 µM (active)
CC(C)C(=O)N1CCOc2ccc(CN3CCc4ccccc4C3)cc2C1 | -17.2% | – | –
COCc1cccc(-c2n[nH]c3c2CC(=O)N(c2ccccc2)C3)c1 | -29% [at 138 µM] | – | –
Cn1cnnc1CC1CCCN(C(=O)c2ccsc2)C1 (stereo unspecified) | -9.22% | – | –
CCCN(CC1CCOC1)C(=O)Nc1ccccc1C(F)(F)F (stereo unspecified) | -7.03% | – | –
O=C(c1ccoc1)N1CC(Oc2ccc(-c3nc(-c4ccccc4)no3)cc2)C1 | -5.84% | – | –
O=C(CCC1CCCN(S(=O)(=O)c2ccc(F)cc2)C1)NC1CCS(=O)(=O)C1 (stereo unspecified) | -23% | – | –
Cc1cccc(C)c1-c1nc(C(=O)NCc2ccc(F)cc2)n2ccccc12 | -23.7% | – | –
CN(C)C[C@@H]1CN(C2CCOCC2)C[C@H]1NC(=O)c1ccco1 | 2.09% | – | –
Cc1nc(C(=O)N2CC[C@H](NS(=O)(=O)c3cccs3)C[C@H]2C(=O)N[C@H](Cc2c[nH]c3ccccc23)C(N)=O)cs1 | 2.43% | – | –
O=C(CN1CCCC1=O)NCC1Cn2cccc2C(=O)N1Cc1ccccc1 (stereo unspecified) | -0.873% | – | –
CCOc1ccc(NC(=O)C2(Cc3cccnc3)CCCCC(=O)N2)cc1 (stereo unspecified) | -17.6% | – | –
O=C(NCC1CCOCC1)c1ccc2[nH]ccc2c1 | -3.18% | – | –
CCCOCCCNC(=O)c1c(C)noc1-c1cc(OC)c(OC)c(OC)c1 | -17.4% | – | –
COc1cc(F)ccc1-c1ccnc2nc(C(C)C)nn12 | -24.5% | – | –
COCCN1C(=O)c2cccn2CC1CNC(=O)c1cc2ccccc2[nH]1 (stereo unspecified) | -6.67% | – | –
CN(c1ccccc1)c1cc(=O)c2ccnc(Nc3cccc([S+](C)(=O)[O-])c3)c2o1 | – | – | 8.91 µM (active)
O=C(NCc1ccc2c(c1)OCO2)C1CN(C2CCCCC2)C(=O)N1 (stereo unspecified) | -28.4% [at 138 µM] | – | –
COc1ccc(F)cc1-c1ccc(CN2CCC(NC(=O)c3ccccc3)C2)cc1 (stereo unspecified) | – | – | 35.5 µM (active)
COC1C(=O)N(c2cccc(F)c2)C12CCN(C(=O)C1(c3ccccc3)CC1)CC2 (stereo unspecified) | -15.4% | – | –
N#Cc1ccc(CN2CCC3(COc4ncccc4[S+](=O)([O-])N3)C2)cc1 (stereo unspecified) | -19.9% | – | –
CC(=O)N1CCC(N[C@H]2C[C@@H](Cc3cc(CN(C)c4ccccc4)on3)C2(C)C)CC1 | – | – | 89.1 µM (active)
O=C(Nc1cccnc1)c1ccc2c(c1)OCCN(Cc1ncccn1)C2 | -15.5% [at 138 µM] | – | –
Cc1nc(C)c(C(=O)N2CCC(Oc3ccccc3-c3nc(-c4ccccc4)no3)C2)s1 (stereo unspecified) | – | – | 39.8 µM (active)
O=C(NCCc1ccc(Cl)cc1)c1ccc2oc(-c3cccnc3)nc2c1 | -15.1% | – | –

SMILES | activity change, negative = cytotoxicity | outcome | Potency
CCn1c(C2CCCN(C(=O)c3ccc(C(C)(C)C)cc3)C2)nn(C)c1=O (stereo unspecified) | – | inactive | –
Cc1ccc(-c2cccc(CN3CCCC(NC(=O)c4ccc(C(F)(F)F)cc4)C3)c2)cc1Cl (stereo unspecified) | -4.84% | – | –
Cc1nc(N2CCC(C(=O)NCc3ccc(C(C)C)cc3)CC2)cc(C(F)(F)F)n1 | – | – | 25.1 µM (active)
c1ccc(CN2CCNc3cc(NCc4cccnc4)ncc3C2)cc1 | – | – | 50.1 µM (active)
Cn1cnc(S(=O)(=O)N[C@H]2CCN(C(=O)c3ccco3)[C@H](C(=O)N[C@@H](Cc3cccs3)C(N)=O)C2)c1 | -17.1% | – | –
O=C(NCc1ccccc1)c1ccc2nc(-c3ccnc(Cl)c3)oc2c1 | -10.4% [at 138 µM] | – | –
COc1ccc(OCC2CCN(CC3(O)CCCNC3)CC2)cc1 (stereo unspecified) | – | – | 44.7 µM (active)
COCCN1CCOC2(CCN(Cc3ccc(F)cc3F)CC2)C1=O | -26.7% [at 138 µM] | – | –
Cc1ccc(CN2CCOC[C@H]2c2ncc(-c3cccc(F)c3)[nH]2)cc1 | – | – | 79.4 µM (active)
Cc1ccc(CN2CCC3(Cc4ccccc4CNC3=O)C2)cc1 (stereo unspecified) | -26.8% | – | –
COc1ccc(-c2cc(-c3cccc4[nH]ncc34)cn3cncc23)cn1 | – | – | 14.1 µM (active)
COc1cccc(NC(=O)c2cnc3n[nH]c(-c4ccc(OC)cc4C)c3n2)c1 | – | – | 50.1 µM (active)
CCC(CC)NC(=O)C1Cn2cccc2C(=O)N1Cc1cccnc1 (stereo unspecified) | -2.79% | – | –
O=C(c1ccc2cc[nH]c2c1)N1CCCN(c2cc(-c3ccc(Cl)cc3)[nH]n2)CC1 | – | – | 39.8 µM (active)
CC(=O)N1CCN(C(=O)c2cc(-c3cccc(F)c3)nc3c2cnn3C)CC1 | – | – | inactive
O=C(c1cccn1C1CC1)N1C[C@H](CO)C[C@H](CN2CCCC2)C1 | -2.77% | – | –
Cc1nc(C(C)C)ncc1C(=O)N1CCN(C)C2(CCNC(=O)CC2)C1 (stereo unspecified) | 3.15% | – | –
Cc1cccc(Nc2nc(N)nc(CN3CCC4(CC3)OCCCC4O)n2)c1 (stereo unspecified) | – | inactive | –
COc1ccc(CN2CCN3C(=O)N(c4ccccc4)C[C@H]3C2)cn1 | -29.7% [at 174 µM] | – | –
CC(C)(C)c1nc(C(=O)N2CCOCC2)n2ccccc12 | -17.5% [at 138 µM] | – | –
CCN(C1CCOCC1)C1CN(C(=O)C2CC2)C1 | -3.57% | – | –
N#Cc1cccc(CN2CCCN(S(=O)(=O)c3ccccc3)CCC(=O)NCC2)c1 | – | inactive | –
CC(C)(C)c1ccc(C(=O)N2C[C@@H](CO)[C@H](c3ccccn3)C2)cc1 | -21% | – | –
CCc1noc(-c2ccn3c(CNC(=O)c4ccco4)nnc3c2)n1 | -2.86% | – | –
CN(C)C[C@@H]1CN(c2ncccn2)C[C@H]1NC(=O)Cc1ccccc1Cl | -7.01% | – | –
